Consider 113 sequences from the supplement of paper PMC3334620.

Whole data set: some 33,000 sequences, median “E-score (-0.5 to 0.5)” near -0.032, cut for the highest 2% near 0.36. Many of the other results were omitted from the sample, so the highest values are more common in it than they were.

The test concerns the target T1, Sko1 (UniProt Q02100).
T1 sequence: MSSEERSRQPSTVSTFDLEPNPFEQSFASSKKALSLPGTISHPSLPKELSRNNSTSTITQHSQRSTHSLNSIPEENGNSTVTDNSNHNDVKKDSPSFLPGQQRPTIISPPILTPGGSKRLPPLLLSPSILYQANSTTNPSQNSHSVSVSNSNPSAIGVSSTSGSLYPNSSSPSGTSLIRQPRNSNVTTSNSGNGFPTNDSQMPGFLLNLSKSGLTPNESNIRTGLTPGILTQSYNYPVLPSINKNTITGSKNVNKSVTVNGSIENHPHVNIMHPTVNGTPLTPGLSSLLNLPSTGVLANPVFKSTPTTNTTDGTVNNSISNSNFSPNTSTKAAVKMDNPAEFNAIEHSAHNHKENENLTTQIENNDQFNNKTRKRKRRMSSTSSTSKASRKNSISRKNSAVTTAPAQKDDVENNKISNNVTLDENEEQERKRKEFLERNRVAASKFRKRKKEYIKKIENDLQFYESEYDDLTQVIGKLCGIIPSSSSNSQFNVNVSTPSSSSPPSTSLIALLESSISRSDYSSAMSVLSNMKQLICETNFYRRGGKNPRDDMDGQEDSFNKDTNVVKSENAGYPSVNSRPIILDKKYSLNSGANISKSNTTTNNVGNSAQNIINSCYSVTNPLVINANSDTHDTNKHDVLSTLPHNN
Put plainly: PBM E-score (8-mer binding enrichment) (E-score (-0.5 to 0.5)); higher = stronger / more preferred TF binding. The note with it: protein concentration: 200 nM; construct: GST-full length. How it is done:
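Universal 'all 10-mer' protein binding microarrays (Agilent AMADID 015681) probed with GST-tagged S. cerevisiae TFs (full-length or DBD) made by in vitro transcription/translation (PURExpress), about 100-200 nM. Bound TF was detected with fluorescent anti-GST. Each ungapped 8-mer (which stands for itself and its reverse complement) is scored by the PBM enrichment score (E-score), a modified Wilcoxon-Mann-Whitney statistic from -0.5 to +0.5, computed with the Universal PBM Analysis Suite. Scale: above 0.35 generally sequence-specific binding.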
As to AATTGCGT, the “PBM E-score” value turned out to be 0.448.

Take CCTGCGGC: the “PBM E-score” value worked out at -0.427.

Regarding AAGTGACC, the “PBM E-score” value is -0.141.

As to TTCGTCAA, the “PBM E-score” value is 0.297.

Turning to TACGTAAA, the “PBM E-score” value was 0.484.

In the case of GTGTCCCA, the “PBM E-score” value is -0.0921.

As for TAATTCGA, the “PBM E-score” value was 0.198.

Take CCATTACG: the “PBM E-score” value was found to be 0.438.

As to GCACGTCC, the “PBM E-score” value is 0.0489.

Take AACGTGAC: the “PBM E-score” value was 0.277.

For ACGACGGG, the “PBM E-score” value was found to be 0.0518.

As to CACGTTGA, the “PBM E-score” value was 0.25.

On to AACATACT, for which the “PBM E-score” value was 0.0365.

For GAAACGCC, the “PBM E-score” value is 0.145.

For the sequence CCGTATTA, the “PBM E-score” value came out at 0.152.

Turning to AAGTATAT, the “PBM E-score” value is 0.118.

For the sequence AAGACGTA, the “PBM E-score” value worked out at 0.454.

For the sequence GAGGTAAC, the “PBM E-score” value worked out at 0.0793.

As for AAATGATG, the “PBM E-score” value is 0.373.

For ATTACGTC, the “PBM E-score” value turned out to be 0.492.

For the sequence CACTATCC, the “PBM E-score” value worked out at -0.124.

Turning to CTGTCATA, the “PBM E-score” value is 0.141.

For the sequence CGACGCCA, the “PBM E-score” value is 0.174.

Consider AGGCGTAA, for which the “PBM E-score” value stood at 0.206.

For the sequence TACGGTGA, the “PBM E-score” value was 0.0938.

Take CGTAACTC: the “PBM E-score” value was 0.331.

Turning to AGTCATCA, the “PBM E-score” value amounted to -0.103.

Turning to AAGTTCCA, the “PBM E-score” value was -0.0591.

Take CGTCGTTA: the “PBM E-score” value turned out to be 0.153.

CAGATGAC: the “PBM E-score” value amounted to 0.37.

AATCGACG: the “PBM E-score” value turned out to be 0.295.

Turning to ACACGAAT, the “PBM E-score” value stood at 0.233.

With CCGTCACA, the “PBM E-score” value is 0.163.

In the case of GGTAATAC, the “PBM E-score” value is 0.178.

As to ACACATAC, the “PBM E-score” value is 0.124.

TAGGGGGA: the “PBM E-score” value was found to be -0.251.

For GCATCTCC, the “PBM E-score” value turned out to be -0.341.

Consider GAACCTCA, for which the “PBM E-score” value is -0.069.

Regarding GCCTTAGC, the “PBM E-score” value was -0.113.

As for GCTAAGCC, the “PBM E-score” value was -0.23.

Regarding ACGTAAAA, the “PBM E-score” value came out at 0.463.

For ACGTAAAG, the “PBM E-score” value worked out at 0.461.

Regarding TCTGGCAA, the “PBM E-score” value was -0.261.

On to ACGTCGAA, for which the “PBM E-score” value was 0.292.

For the sequence AGACAGAT, the “PBM E-score” value came to 0.0457.

On to CCACTCGC, for which the “PBM E-score” value is -0.25.

Take ATGACGCC: the “PBM E-score” value turned out to be 0.449.

Take AAAGATGG: the “PBM E-score” value was -0.0167.

CCGAGATC: the “PBM E-score” value was determined as -0.237.

Turning to ATGTCATG, the “PBM E-score” value amounted to 0.403.

As for CGGCTACG, the “PBM E-score” value was 0.243.

For the sequence ACGTACGA, the “PBM E-score” value is 0.414.

As for ACGTGCAT, the “PBM E-score” value amounted to 0.396.

On to TGCGTCCA, for which the “PBM E-score” value was 0.155.

As for GATACGTA, the “PBM E-score” value was determined as 0.48.

Take CGGTGACC: the “PBM E-score” value was found to be -0.172.

As to ACATTACA, the “PBM E-score” value turned out to be 0.28.

Regarding GATCAAAA, the “PBM E-score” value is 0.0898.

For the sequence CCGTAGGA, the “PBM E-score” value was found to be -0.29.

ATTTCGTA: the “PBM E-score” value is 0.372.

Turning to GCGTCAAC, the “PBM E-score” value was determined as 0.302.

On to ACGCGGAA, for which the “PBM E-score” value was 0.0704.

Consider ACTGCGTC, for which the “PBM E-score” value came to 0.284.

Take ATCGTAAC: the “PBM E-score” value is 0.241.

GCGTACGC: the “PBM E-score” value was 0.269.

For the sequence AGGAGATC, the “PBM E-score” value amounted to -0.214.

As to GACGTGAA, the “PBM E-score” value was 0.358.

For the sequence ATGTATTG, the “PBM E-score” value was 0.196.

As to AACGTTAG, the “PBM E-score” value is 0.176.

GGTACGAA: the “PBM E-score” value is 0.19.

For the sequence GCAGCGGA, the “PBM E-score” value turned out to be -0.11.

Consider AGGACGTG, for which the “PBM E-score” value was 0.153.

For TACGAATA, the “PBM E-score” value came to 0.383.

For CACGTCAC, the “PBM E-score” value came to 0.482.

ACGATGTA: the “PBM E-score” value came out at 0.226.

GCGTCGTA: the “PBM E-score” value came out at 0.234.

With GACGTTGA, the “PBM E-score” value is 0.269.

On to ATCCGTAA, for which the “PBM E-score” value worked out at 0.0757.

Take GTCGTCAA: the “PBM E-score” value was determined as 0.239.

As to CGTAGTAC, the “PBM E-score” value stood at 0.372.

Consider GACCTAGA, for which the “PBM E-score” value was 0.0106.

On to ACGATTCG, for which the “PBM E-score” value is 0.059.

For TCCGTAAA, the “PBM E-score” value was -0.0256.

As to AGACGTGC, the “PBM E-score” value was 0.241.

As to AAACGCAT, the “PBM E-score” value was 0.0801.

GAAGCTTC: the “PBM E-score” value is -0.375.

As for TACGTCCA, the “PBM E-score” value was 0.404.

For ATGACTCC, the “PBM E-score” value was -0.00531.

Turning to TCCCGACA, the “PBM E-score” value was -0.139.

In the case of GTCGAGAA, the “PBM E-score” value was 0.107.

With AGCACGTA, the “PBM E-score” value came out at 0.406.

GGACGTAA: the “PBM E-score” value is 0.426.

For the sequence ATCACGTC, the “PBM E-score” value was 0.42.

Take CTACGAAC: the “PBM E-score” value was found to be 0.0886.

CCCAGCGC: the “PBM E-score” value amounted to -0.229.

Take ATCGTCAA: the “PBM E-score” value was 0.287.

Take TCGTCTCA: the “PBM E-score” value amounted to -0.0858.

Take CTGACGTA: the “PBM E-score” value stood at 0.489.

As for AGACAGTA, the “PBM E-score” value was found to be 0.0897.

For CCCGATAC, the “PBM E-score” value was -0.0866.

Consider TAAACGAA, for which the “PBM E-score” value was 0.116.

For the sequence CACCAGCA, the “PBM E-score” value was 0.0552.

On to GCGTAAAA, for which the “PBM E-score” value was 0.279.

Take ACAACGCC: the “PBM E-score” value amounted to 0.0338.

Consider GTGTCAGA, for which the “PBM E-score” value is -0.06.

For AGCCAGCT, the “PBM E-score” value was found to be -0.097.

CTCTGCAA: the “PBM E-score” value came out at -0.0293.

Take CATGCCAG: the “PBM E-score” value was -0.191.

In the case of ATAGCGAG, the “PBM E-score” value came to -0.0959.

In the case of AAGTCACT, the “PBM E-score” value amounted to 0.144.

Turning to GTCGTAAC, the “PBM E-score” value was 0.267.

On to CGTTTTAC, for which the “PBM E-score” value is 0.209.

Regarding GACGTCTA, the “PBM E-score” value is 0.358.
